Screening data (PubChem)
Gal4-VP16 FLuc: inhibits Gal4-VP16 luciferase reporter, ROR gamma counter-screen; Drosophila S2 Gal4-VP16 UAS-luciferase, luminescence, 20 h; Potency, µM (top dose mostly 53.6 µM), usual class: inhibitors; AID 2546; 310,000 compounds, 3.5% hits;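 further: Gal4-VP16 expression switched on by copper sulfate through the metallothionein promoter; nearly all actives have a fitted effect of over 50% in size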
IL1B secr inh: inhibitors of inflammasome signaling (IL-1 beta secretion); AID 743279; activity change, % at 57.5 µM; THP-1 LPS/ATP IL-1B secretion, AlphaLISA, 16 h; active compounds read low; 360,000 compounds, 4.7% hits; in the data active means activity change below about -50%; inconclusive means mostly about -30% to -49%
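THP-1 cells pretreated 1 hr with compounds (up to 57.5 uM final), then stimulated with LPS (250 ng/mL final) plus ATP (1.25 mM final); secreted IL-1B measured by AlphaLISA after 16 hr, decreased signal indicating inhibition.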
TDP1 cell noCPT: qHTS for Inhibitors of human tyrosyl-DNA phosphodiesterase 1 (TDP1): qHTS in cells in absence of CPT; AID 686978, 2013; 420,000 compounds, 15% hits; DT40 Tdp1-/- hTDP1 cells, no CPT, ATP luminescence, 48 h; Potency, µM (doses to about 46.2 µM), most hits filed as inhibitors; further: nearly all actives have a fitted effect of over 55% in size
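Growth kinetics read by CellTiter-Glo luminescence after ≥48 hr at 37 °C. Cells: DT40 Tdp1-/- stably carrying human TDP1, 400 per well, compound exposure in the absence of CPT (DMSO vehicle).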
DT40 TDP1 CPT: DT40-hTDP1 cell growth loss with CPT; 420,000 compounds, 12% hits; Potency, µM (titrated, usually from 46.2 µM), actives largely listed as inhibitors; chicken DT40 Tdp1-/-;hTDP1 cells + 20 nM CPT, ATP luminescence, 48 h; further: nearly all actives have a fitted effect of over 55% in size
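Cell growth measured by CellTiter-Glo luminescence after a minimum 48 h, 37 C compound exposure with 20 nM CPT in Tdp1-knockout DT40 cells stably expressing hTDP1, seeded 400/well; qHTS titration format.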
ELG1 repair inh: blocks ELG1-dependent DNA repair in HEK293T cells; HEK293T ELG1-luciferase reporter, luminescence, 16 h; DNA damage induced by 5-fluorouridine; Potency, µM (series often up to 46.1 µM), hits mostly inhibitors; 330,000 compounds, 2.3% hits; AID 504467; further: nearly all actives have a fitted effect of over 55% in size
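Quantitative HTS, concentration-response format. 2,000 cells/well co-treated with 5-fluorouridine and compound, 16 hr in 5% CO2 at 37 °C; ONE-Glo luminescence read after 30 min.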
RORgamma inh: ROR gamma (mouse) transcription inhibition; P51450; Drosophila S2 Gal4-RORgamma UAS-luciferase reporter, 20 h; Potency, µM (top dose mostly 53.6 µM), most hits filed as inhibitors; 310,000 compounds, 5.4% hits; AID 2551; further: nearly all actives have a fitted effect of over 60% in size
Target sequence (P51450 whole entry, looked up, the tested form may be a part): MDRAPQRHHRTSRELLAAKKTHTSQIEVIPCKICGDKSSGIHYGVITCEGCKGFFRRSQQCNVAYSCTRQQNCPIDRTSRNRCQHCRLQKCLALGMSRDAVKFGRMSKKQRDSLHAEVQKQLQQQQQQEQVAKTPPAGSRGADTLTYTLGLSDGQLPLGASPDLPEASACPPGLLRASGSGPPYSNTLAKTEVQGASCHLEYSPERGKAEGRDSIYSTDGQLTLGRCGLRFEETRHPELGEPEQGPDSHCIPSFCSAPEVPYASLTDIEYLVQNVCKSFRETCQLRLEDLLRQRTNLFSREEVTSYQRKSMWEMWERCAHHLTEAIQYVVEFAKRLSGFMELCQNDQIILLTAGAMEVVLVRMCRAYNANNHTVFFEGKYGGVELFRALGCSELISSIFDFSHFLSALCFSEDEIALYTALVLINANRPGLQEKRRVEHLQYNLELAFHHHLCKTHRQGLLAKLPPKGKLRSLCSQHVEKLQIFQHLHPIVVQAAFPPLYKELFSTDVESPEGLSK
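A Gal4/UAS one-hybrid system in insect cells: metallothionein-promoter Gal4–ROR gamma fusion plus Photinus luciferase reporter. Copper sulfate 700 uM final, 20 hr ambient incubation, luminescent detection after 10 min with reagent.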
Hits are given with their value; . = inactive; ? = inconclusive; / = no result given; [ ] = dose if it differs, or a comment. Rows were chosen to be rich in hits. Some 21% of all compounds tested hit in one or more screens of this group. Unless noted, the call rests on the fitted dose curve; in most records, active means well fitted curve in the direction sought with a large enough effect; inconclusive means small, poorly fitted or top-dose-only effect, or another doubt; inactive means no such curve, though single readings can be large; an effect the other way counts as inactive or inconclusive.

SMILES | Gal4-VP16 FLuc | IL1B secr inh | TDP1 cell noCPT | DT40 TDP1 CPT | ELG1 repair inh | RORgamma inh
c1ccc(C[C@H]2CNCCN2CCCCC2CCCCC2)cc1 | / | -80 | ? | ? | . | /
Clc1ccc(Nc2c(-c3ccccc3Cl)nc3ccc(Cl)cn23)cc1 | / | / | 26µM | ? | / | /
Cc1ccc(CNC(=O)c2c(O)nc3cc(C)ccn3c2=O)cc1 | / | / | . | . | / | /
COc1cc(-c2cnc3c(NC(C)=O)cc(-c4ccc(N5CCN(C)CC5)cc4)cn23)cc(OC)c1OC | / | -87 | 4.6µM | 4.6µM | / | /
CN1CCN(c2ccc(NC(=O)CSc3nnnn3-c3ccccc3F)cc2)CC1 | . | . | . | ? | ? | .
COc1cc(S(=O)(=O)N2CCCN(C)CC2)ccc1NC(C)=O | . | . | . | . | . | .
Cc1ccc(OCc2ccc(C(=O)NCC3CCCO3)cc2)cc1C (stereo unspecified) | / | . | ? | ? | . | /
COc1cc(C(CCN2CCCC(C)C2)c2c(OC)cc(OC)c3c(-c4ccccc4)cc(=O)oc23)cc(OC)c1OC (stereo unspecified) | ? | . | 18.4µM | ? | . | ?
Cc1ccc(C)c(CC(=O)N2CCCC(c3cc(C(=O)NCc4cccnc4)no3)C2)c1 (stereo unspecified) | / | . | 15µM | ? | / | /
COc1cc(/C=N/NC2=NC(C)(C)Cc3ccccc32)cc(OC)c1OC | . | . | 21µM | ? | ? | .
COc1ccc(C(=O)c2ccccc2)cc1Br | . | -52.9 | . | . | . | .
COc1ccccc1/C=C/C=N/NC(=O)CN1CCN(S(=O)(=O)c2ccc(C)cc2)CC1 | ? | ? | ? | ? | . | 16µM
COC(=O)Cc1ccc(NC(=S)NNC(=O)c2ccccc2Br)cc1 | 18µM | . | . | . | . | 1.6µM
COCCn1c(SCC(=O)c2ccc(OC)cc2)nc2cc(C(=O)NC3CCCC3)ccc2c1=O | / | / | . | . | / | /
COc1ccc(CC2(CO)CCN(Cc3cnn(-c4ccccc4)c3)CC2)cc1 | . | -95.1 | ? | ? | . | .
CC1C(=O)C(C)C(c2cc(Br)ccc2O)NC1c1cc(Br)ccc1O (stereo unspecified) | / | -96.9 | ? | . | / | /
CCN(C(=O)c1ccc2c(c1)OCO2)C1CCS(=O)(=O)C1 (stereo unspecified) | / | . | . | . | ? | /
COc1cc(NS(=O)(=O)c2ccc(N/C=C\C(=O)c3ccc(OC)c(OC)c3)cc2)nc(OC)n1 | . | . | ? | ? | . | .[10 µM]
COc1ccc(C(=O)NCC(c2ccco2)N2CCc3ccccc32)c(OC)c1 (stereo unspecified) | / | . | 7.3µM | ? | ? | /
Clc1cccc(Cl)c1/C=C/c1ccn[nH]1 | . | . | 10µM | 18µM | . | .
COc1ccc(-c2cc(=O)oc3cc(OCC(=O)Nc4ccc(CCO)cc4)ccc23)cc1 | . | . | 0.52µM | 3.7µM | . | .
CC1CN(C(=O)CCC(=O)NC2CCCCC2)c2ccccc2S1 (stereo unspecified) | . | ? | ? | ? | . | .
C[C@H](CO)N1C[C@H](C)[C@@H](CN(C)S(=O)(=O)c2cccs2)OCc2cnnn2CCCC1=O | / | . | ? | . | / | /
CN(C(=O)c1cccc(NC(=O)Cc2ccc(NC(=O)C3CCCN(C(=O)CCc4ccccc4)C3)cc2)c1)C1CC1 (stereo unspecified) | / | . | 16.4µM | ? | / | /
COc1cc(CNC(=O)c2ccccc2NC(=O)C2=C(C)OCCS2)cc(OC)c1OC | . | . | . | . | ? | .
Cc1ccc(Cc2nnc(SCC(=O)Nc3ccccc3)n(N)c2=O)cc1 | / | . | . | . | . | /
CC1=C/C(=N\NC(=O)c2ccccc2)CC1 | ? | . | . | . | ? | 13µM
